Test [1] can be described thus: ATG_ISRE_CIS: Attagene CIS-FACTORIAL HepG2 Assay for human Interferon Regulatory Factor 1 (IRF1) binding to an Interferon-Stimulated Response Element (ISRE) (AID 2282948). As to conditions: HepG2 ISRE cis-reporter (Attagene), mRNA transcription readout; actives raise or lower the signal. In outline:
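Read-out: fluorescent RT-PCR products resolved by capillary electrophoresis, reporting endogenous transcription factor activity via ISRE-driven reporter mRNA in transfected HepG2 cells dosed for 24 h; gain or loss fitted relative to DMSO.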

Test [2] is described as follows: ATG_M_32_CIS: Attagene CIS-FACTORIAL HepG2 Assay for M32 Transcription Factor (Internal Marker) (AID 2282949).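 Further: background control marker of the multiplexed CIS panel rather than a real target.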 As to conditions: HepG2 Attagene cis-factorial M32 reporter, mRNA; actives raise or lower the signal. In outline: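 HepG2 transfectants (cis-regulated reporter transcription units) dosed 24 h. Reporter mRNA by RT-PCR plus CE, analysed as gain or loss relative to DMSO.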

Test [3] can be described thus: ATG_M_06_CIS: Attagene CIS-FACTORIAL HepG2 Assay for M06 Transcription Factor (Internal Marker) (AID 2282950). As to conditions: HepG2 Attagene CIS-FACTORIAL M06 internal marker reporter; actives raise or lower the signal. The procedure, abridged:
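Fluorescence-labelled RT-PCR products from cis-promoter reporter units, cut with HpaI and resolved by capillary electrophoresis, give the signal. Cells are human HepG2, dosed for 24 h. Serves as background control, fitted relative to DMSO.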

Test [4] deals with Hepatocyte nuclear factor 6 (Homo sapiens) (UniProt Q9UBC0). Description: ATG_HNF6_CIS: Attagene CIS-FACTORIAL HepG2 Assay for human Hepatocyte Nuclear Factor 6 (HNF6) (AID 2282952). The following applies: HepG2 Attagene cis-factorial HNF6 reporter transcription; actives raise or lower the signal. In outline:
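Endogenous transcription factor activity in human HepG2 liver cells was captured through cis-regulated reporter constructs. After 24 h treatment, reporter mRNA was measured by RT-PCR with capillary electrophoresis, and activity was fitted in both directions relative to DMSO.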

Test [5] addresses Heat shock factor protein 1 (Homo sapiens) (UniProt Q00613). Nature of the test: ATG_HSE_CIS: Attagene CIS-FACTORIAL HepG2 Assay for human Heat Shock Transcription Factor 1 (HSE) (AID 2282953). The following applies: HepG2 HSE cis-reporter, Attagene RNA transcription; actives raise or lower the signal. In outline: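 After a 24 h incubation with test chemical, transfected HepG2 cells were harvested for RNA; reporter transcripts were measured by RT-PCR and capillary electrophoresis. Values reflect gain or loss of signal relative to DMSO.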

A short description of test [6]: ATG_MRE_CIS: Attagene CIS-FACTORIAL HepG2 Assay for human Metal Responsive Element (MRE) (AID 2282954). As to conditions: HepG2 MRE cis-reporter transcription, Attagene multiplex; actives raise or lower the signal. The procedure, abridged:
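Endogenous MRE-dependent transcription read as reporter mRNA in transiently transfected human HepG2 cells at 24 h. RNA reverse-transcribed, PCR-amplified, labelled and resolved by capillary electrophoresis; gain or loss relative to DMSO.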

Test [7] can be described thus: ATG_PBREM_CIS: Attagene CIS-FACTORIAL HepG2 Assay for human Phenobarbital-responsive Enhancer Module (PBREM) (AID 2282955). As to conditions: HepG2 PBREM cis-reporter, Attagene multiplexed transcription; actives raise or lower the signal. In outline: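 Multiplexed cis-reporter readout in human hepatoma HepG2 cells; PBREM-regulated transcript quantified after 24 h exposure by fluorescent RT-PCR fragment analysis. Signal changes up or down fitted relative to DMSO.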

For test [8], the target named is Paired box protein Pax-6 (Homo sapiens) (UniProt P26367). Description: ATG_Pax6_CIS: Attagene CIS-FACTORIAL HepG2 Assay for human Paired Box 6 (PAX6) (AID 2282956). The following applies: HepG2 CIS-FACTORIAL PAX6 reporter transcription, RNA readout; actives raise or lower the signal. The procedure, abridged:
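Readout: reporter transcript fluorescence after RT-PCR and capillary electrophoresis. Cells: HepG2, transiently transfected with cis-regulated MRTUs. Exposure 24 h. Gain or loss of signal fitted bidirectionally relative to DMSO.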

Test [9] is described as follows: ATG_PXRE_CIS: Attagene CIS-FACTORIAL HepG2 Assay for human Pregnane X Receptor Element (PXRE) (AID 2282957). The following applies: HepG2 Attagene CIS-FACTORIAL PXRE reporter, mRNA; actives raise or lower the signal. The procedure, abridged:
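Endogenous transcription factor activity in HepG2 was gauged through induction of reporter mRNA driven by a cis-regulating promoter element, sampled 24 h post-treatment. Activity was fitted in both directions against DMSO negative control.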

Test [10] has as its target Hypoxia-inducible factor 1-alpha (Homo sapiens) (UniProt Q16665). Nature of the test: ATG_HIF1a_CIS: Attagene CIS-FACTORIAL HepG2 Assay for human Hypoxia Inducible Factor 1 (HIF1A) (AID 2282951). The following applies: HepG2 Attagene cis-factorial HIF1a reporter transcription; actives raise or lower the signal. In outline: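 Cis-element reporter constructs were transiently transfected into HepG2 cells, which were treated for 24 h; reporter RNA was reverse-transcribed, amplified, labelled and resolved by capillary electrophoresis.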

Data on 20 molecules can be found in PubChem BioAssay (EPA / NIEHS).

Values joined by “and” are separate entries in the source; they are usually repeats but may differ in a detail not shown here. Equal entries are not always repeated. A structure can be active in one record and inactive in another. Active and inactive are the calls of the source. How the source made its calls: active means hit-call score of the fitted dose curve at least 0.9, where 1 is the maximum; inactive means score below 0.9.

Chain of Hepatocyte nuclear factor 6 (Homo sapiens) (Q9UBC0 whole entry, looked up): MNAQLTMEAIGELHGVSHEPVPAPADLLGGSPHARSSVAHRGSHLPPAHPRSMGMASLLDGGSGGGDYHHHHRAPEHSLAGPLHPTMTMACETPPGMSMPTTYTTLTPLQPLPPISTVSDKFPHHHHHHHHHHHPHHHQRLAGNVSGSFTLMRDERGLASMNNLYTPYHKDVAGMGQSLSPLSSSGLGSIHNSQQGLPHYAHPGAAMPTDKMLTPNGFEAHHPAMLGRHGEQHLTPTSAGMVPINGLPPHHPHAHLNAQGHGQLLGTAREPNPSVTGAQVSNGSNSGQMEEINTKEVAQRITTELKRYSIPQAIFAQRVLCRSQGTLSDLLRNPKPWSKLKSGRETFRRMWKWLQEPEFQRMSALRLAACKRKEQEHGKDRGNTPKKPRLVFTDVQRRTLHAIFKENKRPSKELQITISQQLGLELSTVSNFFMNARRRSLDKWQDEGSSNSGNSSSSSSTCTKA
Chain of Paired box protein Pax-6 (Homo sapiens) (P26367 whole entry, looked up): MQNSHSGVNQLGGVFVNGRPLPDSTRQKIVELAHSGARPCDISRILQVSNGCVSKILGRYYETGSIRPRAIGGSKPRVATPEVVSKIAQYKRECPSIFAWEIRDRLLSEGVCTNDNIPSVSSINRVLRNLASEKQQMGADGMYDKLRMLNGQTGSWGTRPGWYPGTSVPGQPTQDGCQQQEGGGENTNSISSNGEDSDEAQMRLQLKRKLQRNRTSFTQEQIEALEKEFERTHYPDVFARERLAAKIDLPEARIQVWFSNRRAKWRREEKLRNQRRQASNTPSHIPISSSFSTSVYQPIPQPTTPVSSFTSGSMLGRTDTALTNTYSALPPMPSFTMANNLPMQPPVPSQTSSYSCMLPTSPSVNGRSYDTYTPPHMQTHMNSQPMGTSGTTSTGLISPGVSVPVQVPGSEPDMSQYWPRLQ
Chain of Heat shock factor protein 1 (Homo sapiens) (Q00613 whole entry, looked up): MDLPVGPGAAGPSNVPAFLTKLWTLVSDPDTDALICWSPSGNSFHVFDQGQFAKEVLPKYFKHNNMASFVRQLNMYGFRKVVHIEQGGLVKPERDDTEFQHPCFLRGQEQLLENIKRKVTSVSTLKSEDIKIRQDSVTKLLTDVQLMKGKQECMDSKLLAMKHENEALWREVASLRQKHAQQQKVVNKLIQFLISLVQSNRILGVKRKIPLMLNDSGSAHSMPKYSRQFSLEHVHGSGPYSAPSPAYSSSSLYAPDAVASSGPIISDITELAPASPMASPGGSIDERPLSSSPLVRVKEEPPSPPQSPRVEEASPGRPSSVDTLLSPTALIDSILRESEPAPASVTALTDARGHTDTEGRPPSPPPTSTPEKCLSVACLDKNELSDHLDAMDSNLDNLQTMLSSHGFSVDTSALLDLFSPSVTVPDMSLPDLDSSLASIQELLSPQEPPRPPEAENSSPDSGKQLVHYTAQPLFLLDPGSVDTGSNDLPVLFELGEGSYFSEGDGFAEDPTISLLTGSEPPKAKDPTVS
Chain of Hypoxia-inducible factor 1-alpha (Homo sapiens) (Q16665 whole entry, looked up): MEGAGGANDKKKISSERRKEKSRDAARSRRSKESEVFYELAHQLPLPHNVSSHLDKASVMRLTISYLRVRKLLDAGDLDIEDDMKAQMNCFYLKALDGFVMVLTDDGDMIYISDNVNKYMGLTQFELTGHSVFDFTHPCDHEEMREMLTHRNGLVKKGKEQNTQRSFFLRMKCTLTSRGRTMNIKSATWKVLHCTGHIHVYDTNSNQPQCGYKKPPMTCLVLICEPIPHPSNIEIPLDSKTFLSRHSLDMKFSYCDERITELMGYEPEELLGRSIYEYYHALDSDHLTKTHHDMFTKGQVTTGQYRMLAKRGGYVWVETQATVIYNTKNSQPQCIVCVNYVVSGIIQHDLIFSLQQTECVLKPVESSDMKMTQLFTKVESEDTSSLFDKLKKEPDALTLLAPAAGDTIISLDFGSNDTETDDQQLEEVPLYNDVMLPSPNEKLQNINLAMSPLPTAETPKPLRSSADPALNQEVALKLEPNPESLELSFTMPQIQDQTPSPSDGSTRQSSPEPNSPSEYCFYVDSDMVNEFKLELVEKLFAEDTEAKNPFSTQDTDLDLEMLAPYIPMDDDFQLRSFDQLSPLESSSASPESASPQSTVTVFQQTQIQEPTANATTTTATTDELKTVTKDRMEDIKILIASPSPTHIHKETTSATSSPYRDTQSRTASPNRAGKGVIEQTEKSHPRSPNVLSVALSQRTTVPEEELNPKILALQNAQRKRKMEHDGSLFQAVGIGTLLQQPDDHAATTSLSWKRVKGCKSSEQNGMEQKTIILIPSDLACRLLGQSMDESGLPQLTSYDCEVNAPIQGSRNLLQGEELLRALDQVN

For the molecule `O=Cc1cccc(Oc2ccccc2)c1`, the result in [1], in test [2], in test [3], in test [4], in [5] and in test [6] was inactive. For the same molecule, the outcome in [7], in [8] and in test [9] was inactive.

The term AC50 denotes the concentration at which the activity in the assay is half-maximal. For `Oc1cccc2cccnc12`, the call in [1], in [2], in [3], in test [4], in test [5] and in [6] was inactive. The result in test [7] and in test [8] was inactive. Besides, the AC50 in test [6] is 148 µM (active); in [9], 27.5 µM (active) and 95.5 µM (active).

`CCCCCCCCC(=O)NCc1ccc(O)c(OC)c1`: the molecule was classed as inactive in [1], in test [2], in test [3], in [4], in [7] and in test [8]. For the same molecule, the results for the AC50 in test [5], in test [6] and in test [9] were 125 µM (active), 131 µM (active) and 26.2 µM (active), respectively.

On to `COc1ccc(OC)c(C=O)c1`, for which the call in [1], in test [2], in test [3], in test [10], in [5] and in [6] was inactive. In addition, the result in test [8] was inactive. In addition, the AC50 in test [9] is 16.9 µM (active).

With `ClC1(Cl)C2(Cl)C3(Cl)C4(Cl)C(Cl)(Cl)C5(Cl)C3(Cl)C1(Cl)C5(Cl)C24Cl` (stereo not given), the molecule was classed as inactive in test [1], in test [2], in test [3], in test [4], in test [5] and in test [6]. Moreover, the molecule was classed as inactive in test [8]. The AC50 in test [9] is 0.365 µM (active).

As to `C=C(C)C#N`, the result in [1], in test [2], in test [3], in [4], in test [5] and in test [6] was inactive. For the same molecule, the outcome in test [7], in test [8] and in test [9] was inactive.

On to `CCOP(=S)(OCC)SCSP(=S)(OCC)OCC`, for which the molecule was called inactive in [1], in [2], in test [3], in test [5], in [6] and in test [8]. Also, the AC50 in test [7] was 1.06 µM (active); in test [9], 0.192 µM (active).

As for `O=C(O)Cc1ccccc1`, the outcome in test [1], in test [2], in test [3], in test [4], in test [5] and in test [6] was inactive. Also, the result in test [7], in [8] and in test [9] was inactive.

Take `O=C1CCCN1`: the molecule was classed as inactive in [1], in test [2], in [3], in [4], in test [5] and in [6]. In addition, the result in test [7], in [8] and in [9] was inactive.

`COP(=S)(OC)Oc1ccc(S(=O)(=O)N(C)C)cc1`: the molecule was classed as inactive in test [1], in test [2], in [3], in test [4], in [5] and in [7]. The molecule was called inactive in test [8]. For the same molecule, the concentration at half-maximal activity (AC50) in [6] was 69 µM (active); in [9], 26.8 µM (active).

For `Cc1ccc(N)cc1Cl`, the result in [1], in test [2], in test [3], in test [4], in test [5] and in [6] was inactive. Also, the outcome in test [7], in test [8] and in test [9] was inactive.

As to `c1cc[c]([Hg][c]2ccccc2)cc1`, the outcome in test [1], in test [2], in test [3], in test [4], in [5] and in [8] was inactive. Also, the result in [9] was inactive. The AC50 in test [6] was 14.4 µM (active).

With `CCCCCCCCCl`, the outcome in [1], in test [2], in [3], in test [4], in test [5] and in [6] was inactive. The call in test [8] and in test [9] was inactive.

For the molecule `CC(C)(C)c1cc(O)ccc1O`, the molecule was called inactive in [1], in [2], in [3], in test [4] and in [7]. For the same molecule, the AC50 in test [5] is 187 µM (active); in test [6], 120 µM (active); in test [8], 124 µM (active); in test [9], 4.27 µM (active).

Turning to `O=P(O)(O)CN(CP(=O)(O)O)CP(=O)(O)O`, the molecule was classed as inactive in [1], in test [2], in test [3], in test [4], in test [5] and in [6]. Also, the result in test [8] and in test [9] was inactive.

On to `CC(=[OH+])/C=C(/C)[O-].CC(=[OH+])/C=C(/C)[O-].CC(=[OH+])/C=C(/C)[O-].[Fe]`, for which the result in test [1], in test [2], in test [3], in test [10], in test [5] and in test [6] was inactive. Moreover, the result in [8] and in test [9] was inactive.

Regarding `CCNc1nc(NC(C)(C)C)nc(SC)n1`, the half-maximal activity concentration (AC50) in test [1] is 100 µM (active); in test [6] it was 118 µM (active); in [9], 1.67 µM (active). Further, the outcome in test [2], in test [3], in test [4], in test [5] and in test [8] was inactive.

On to `C=CC(=O)N(C)C`, for which the result in test [1], in test [2], in test [3], in test [4], in test [5] and in test [6] was inactive. Further, the molecule was called inactive in test [8] and in [9].

For the molecule `Oc1c(I)cc(I)cc1I`, the AC50 in test [1] was 100 µM (active); in [5] it was 125 µM (active); in test [6], 100 µM (active); in [8] it was 77.1 µM (active). Moreover, the outcome in [2], in [3], in test [4] and in test [9] was inactive.

As to `CCOP(=O)(CN(CCO)CCO)OCC`, the molecule was called inactive in [1], in test [2], in [3], in test [4], in [5] and in [6]. Further, the molecule was classed as inactive in test [8] and in test [9].
